Data: PubChem BioAssay AID1851 (National Center for Advancing Translational Sciences (NCATS), 2009)
Hit rate of the full screen: of about 16,000 compounds, about 5,100 (32%) were called active. About 25% were inconclusive and are not listed. Some of the results follow. Values without a mark were called inactive. Calls come from the whole dose curve; as a rule, active = well fitted curve in the direction sought with a large enough effect; inconclusive = small, poorly fitted or top-dose-only effect, or effect the other way; inactive = no such curve, though single readings can be large or run the other way.

Target: Cytochrome P450 3A4 (Homo sapiens) (UniProt P08684)
Experiment: Cytochrome panel assay with activity outcomes
Conditions: recombinant CYP, pro-luciferin dealkylation, luminescence, p450-cyp3a4; series mostly up to 57.1 µM
% is set by controls: 0 for no effect and ±100 for the full control effect.

Cytochrome P450 3A4 (Homo sapiens), sequence (P08684 whole entry, looked up): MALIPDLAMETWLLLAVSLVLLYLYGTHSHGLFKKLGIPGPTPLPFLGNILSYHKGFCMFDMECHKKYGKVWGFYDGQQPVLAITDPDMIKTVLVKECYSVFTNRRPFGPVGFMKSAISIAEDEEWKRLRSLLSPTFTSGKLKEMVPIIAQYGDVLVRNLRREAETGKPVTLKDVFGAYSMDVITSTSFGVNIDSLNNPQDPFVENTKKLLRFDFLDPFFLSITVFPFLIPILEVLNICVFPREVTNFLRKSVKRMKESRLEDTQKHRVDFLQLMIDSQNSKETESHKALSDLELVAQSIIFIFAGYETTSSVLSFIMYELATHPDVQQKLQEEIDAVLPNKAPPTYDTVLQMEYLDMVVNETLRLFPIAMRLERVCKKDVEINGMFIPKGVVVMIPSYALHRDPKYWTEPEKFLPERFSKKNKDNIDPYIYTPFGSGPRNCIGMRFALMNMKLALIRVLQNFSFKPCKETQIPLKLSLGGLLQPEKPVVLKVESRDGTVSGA

SMILES | AC50 | activity, negative = inhibition
O=C1C(=O)c2ccccc2C(O)=C1C1CCC(c2ccc(Cl)cc2)CC1 (stereo unspecified) | – | -8.47% [at 25.6 µM]
CCN(CC)CCOC(=O)C1(c2ccc([N+](=O)[O-])cc2)CCCC1 | inactive | –
CN(Cc1ccco1)c1ccnc(-c2cccc(C#N)c2)n1 | 12.6 µM (active) | –
COc1cccc(-c2nc(N(C)C)c3ccccc3n2)c1 | 5.01 µM (active) | –
CN(C)C(N)=NCCC[C@H](N)C(=O)O | inactive | –
CCCCOC(=O)c1cc2c(cn1)[nH]c1ccccc12 | 25.1 µM (active) | –
N[C@H](C(=O)O)[C@@H]1C[C@@H]1C(=O)O | inactive | –
CCOC(=O)c1c(C)nc2c(c1-c1ccc(OC)cc1)C(=O)CC(C)(C)C2 | 10 µM (active) | –
CCOC(=O)C(=Cc1ccc(F)cc1)C(=O)OCC | inactive | –
CCn1c(SCc2nc3ccccc3[nH]2)nnc1-c1ccc(OC)cc1 | 3.16 µM (active) | –
COc1ccc(-c2nc3cnc(N4CCOCC4)nc3n(CCc3ccccc3)c2=O)cc1 | inactive | –
Cc1ccc(S(=O)(=O)O[C@@H]2[C@H]([C@@H]3COC(C)(C)O3)O[C@H]3OC(C)(C)O[C@@H]32)cc1 | – | -4.72% [at 11.4 µM]
NS(=O)(=O)c1cc(Cl)c(Cl)c(S(N)(=O)=O)c1 | – | 0.288% [at 25.6 µM]
Cc1cc(C)c(C#N)c(Oc2ccc(F)cc2)n1 | 8.91 µM (active) | –
CCn1c(=O)[nH]c2ccccc2c1=O | – | 5.24% [at 2.29 µM]
COc1ccc(NC(=O)CSc2nnc(C3CC3)n2-c2ccccc2)cc1 | 3.16 µM (active) | –
COC(=O)N1CCC2(CCN(C(=O)Nc3cccc(F)c3)CC2)CC1 | inactive | –
CCn1c(=O)[nH]c2cc(Cl)c(Cl)cc21 | 12.6 µM (active) | –
C[C@@H](C1=C(CCN(C)C)Cc2ccccc21)c1ccccn1 | inactive | –
CN(C)c1ncc2nc(-c3ccc(Cl)cc3)c(=O)n(C)c2n1 | inactive | –
Brc1ccc2ncnc(Nc3cccc4ccccc34)c2c1 | – | 20.8% [at 2.29 µM]
c1ccc([C@@H]2CN3CCSC3=N2)cc1 | inactive | –
Cn1c(=O)n(CCC(=O)O)c2ccccc21 | inactive | –

SMILES | AC50 | activity, negative = inhibition
O=C(CCCNS(=O)(=O)c1cccc2nsnc12)NCCc1ccccc1 | 7.08 µM (active) | –
FC(F)(F)c1ccccc1-c1cncnc1Nc1ccccc1 | 0.501 µM (active) | –
COC(=O)c1c(C)nc2ccccc2c1C(=O)O | inactive | –
COC(=O)c1sccc1NC(=O)CN(C)NS(=O)(=O)c1ccc(F)cc1 | inactive | –
C=CCNCCCCOc1c(Cl)cc(C)cc1Br | 14.1 µM (active) | –
CCn1cc(C(=O)O)c(=O)c2cc(F)c(N3CCN[C@@H](C)C3)c(F)c21 | inactive | –
C=C(C)C1CC=C(C)/C(=N/NC(=O)c2ccc(NC(=O)c3cccc(C)c3)cc2)C1 (stereo unspecified) | 12.6 µM (active) | –
CCN1C(=O)/C(=C/C=C2/SCCN2C)SC1=S | – | 0.316% [at 2.29 µM]
COc1ccc(Oc2ncc3nc(CCc4ccccc4)c(=O)n(CCC#N)c3n2)cc1 | 1.58 µM (active) | –
Cc1cc2c(cc1C)NC1=C(N2)O[C@H](c2c[nH]c3ccc(COc4ccccc4)cc23)C1=O | 3.98 µM (active) | –
Cc1cc(SC(C)C(=O)Nc2c(C)n(C)n(-c3ccccc3)c2=O)nc2ccccc12 (stereo unspecified) | 12.6 µM (active) | –
NC(N)=NNC(=O)C(=O)O | – | -1.33% [at 11.4 µM]
O=C(Nc1cccc(F)c1)N1CCC2(CCNCC2)CC1 | inactive | –
Cc1cc2[nH]c(=O)c3ccccc3n2n1 | inactive | –
N#C[C@H]1CN[C@H](N)N[C@@H]1N | – | -6.92% [at 11.4 µM]
CCNC(=O)NC(=O)CSc1nc2ccccc2n1CC(C)C | 12.6 µM (active) | –
C=CCn1c(SC(C)C(=O)NCc2ccc3c(c2)OCO3)nc2scc(-c3ccccc3)c2c1=O (stereo unspecified) | 0.562 µM (active) | –
Cc1noc(C)c1-c1nc(NC2CCNCC2)c2ccccc2n1 | inactive | –
O=C(N/N=C/c1ccccn1)c1ccc(Br)o1 | inactive | –
CN(C)CCCNC(=O)c1cc2c3ccccc3n(C)c2s1 | inactive | –
NCCCCC(=O)O | inactive | –
Cc1cccc(-c2c3c(=O)n(C)c(=O)n(C)c3cn2C2CCCCC2)c1 | 7.94 µM (active) | –
CC(=O)c1ccc(N2CCC(c3cc(-c4ccc(Cl)cc4Cl)n[nH]3)CC2)c([N+](=O)[O-])c1 | 12.6 µM (active) | –
